High-throughput results deposited in PubChem BioAssay by several laboratories.
Hits are enriched below; roughly 5.4% of the tested compounds scored in any of these assays.
PHOSPHO1 block = PubChem AID 1565; Phosphoethanolamine/phosphocholine phosphatase (Homo sapiens), Q8TCT1; recombinant PHOSPHO1, absorbance phosphatase assay; inhibition, % at 13.3 µM; actives 1.1% (n = 290,000); in the data active = inhibition above about 60%
rCAG binder = binders of r(CAG) RNA repeats, primary screen, biochemical, fluorescence; r(CAG) RNA repeat, TO-PRO-1 dye displacement fluorescence; inhibition, % at 3 µM; actives 1.3% (n = 370,000); AID 651821, 2012;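 active = inhibition above the plate cutoff, the mean of all test compounds on that plate plus 3 SD, cut at about 35% in these data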;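 note: higher means more dye released from RNA so lower well fluorescence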
APOBEC3G inh = APOBEC3G DNA deaminase inhibitors, primary screen, biochemical, fluorescence, single-stranded DNA substrate, uHTS; recombinant A3G, ssDNA deamination FAM/TAMRA fluorescence; actives 0.28% (n = 330,000); inhibition, % at 20 µM; AID 493012, 2011; DNA dC->dU-editing enzyme APOBEC-3G (Homo sapiens), Q9HC16;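 active = inhibition of at least 40% at 20 µM, with no more than 30% in the related APOBEC3A deaminase screen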
ALR inh = inhibitors of human ALR sulfhydryl oxidase, primary screen, biochemical, H2O2 detection, HRP-luminol luminescence, single point; actives 3.8% (n = 290,000); AID 485317, 2010; purified ALR, DTT oxidation; inhibition, % (no concentration beside the values);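 active = mean replicate inhibition above about 79%, with every replicate also reaching it, limit read from the data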
Target sequence (P55789 whole entry, looked up): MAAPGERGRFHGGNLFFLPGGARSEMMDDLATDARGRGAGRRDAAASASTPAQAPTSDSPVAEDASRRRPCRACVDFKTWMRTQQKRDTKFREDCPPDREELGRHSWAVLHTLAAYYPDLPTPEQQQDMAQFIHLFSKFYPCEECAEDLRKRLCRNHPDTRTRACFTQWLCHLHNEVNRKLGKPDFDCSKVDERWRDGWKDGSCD
APOBEC3A inh = APOBEC3A ssDNA deaminase inhibitors, primary screen, selectivity assay for APOBEC3G inhibitor project, biochemical, FAM/TAMRA oligo cleavage fluorescence; DNA dC->dU-editing enzyme APOBEC-3A (Homo sapiens), P31941; AID 493011, 2011; recombinant A3A, FAM/TAMRA ssDNA deamination fluorescence; actives 0.41% (n = 330,000); inhibition, % at 20 µM;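 active = at least 40% inhibition at 20 µM here, with at most 30% in a related deaminase screen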
Target sequence (P31941 whole entry, looked up): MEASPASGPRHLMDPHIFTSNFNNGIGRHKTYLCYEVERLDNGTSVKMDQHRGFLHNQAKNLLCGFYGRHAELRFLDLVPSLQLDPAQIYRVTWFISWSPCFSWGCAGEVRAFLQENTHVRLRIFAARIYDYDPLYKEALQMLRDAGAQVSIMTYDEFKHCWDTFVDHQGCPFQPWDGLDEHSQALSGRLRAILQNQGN
aDG glyco act = activators of alpha-DG glycosylation, primary screen, uHTS, Pro5-aDG cells, AlphaScreen; alpha-DG glycosylation AlphaScreen (IIH6); 0% Pro5, 100% B10-LARGE cell signal; activation, % at 10 µM; actives 0.22% (n = 360,000); AID 624168, 2012;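 active = activation of at least 8% versus controls, or a plate z-score of at least 8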;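 note: Pro5 are CHO cells carrying HIG-tagged alpha-DG that lacks glycosylation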
APOBEC3G confirm = APOBEC3G deaminase inhibitor retest, confirmation, biochemical, fluorescence, single-stranded DNA substrate, single concentration; shares compounds with APOBEC3G inh; recombinant A3G ssDNA deaminase, UDG/FAM-TAMRA fluorescence; inhibition, % at 20 µM; actives 72% (n = 890);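 active = inhibition reaching a set limit in any replicate at 20 µM, the limit being 80% of the first screen's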
UDG ctr A3G = E. coli UDG inhibitors, confirmation, counter-screen for APOBEC3G inhibitor project, biochemical, single concentration, fluorescence, FAM/TAMRA oligo. inhibition, % at 20 µM. AID 504715, 2011. 710 tested, under 10 active. shares compounds with APOBEC3G inh. UDG counterscreen;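 active = compounds giving 40% or more inhibition at 20 µM in any one of the three replicates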;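 note: inhibitors lower the FAM signal released by uracil excision and alkaline cleavage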
Target sequence (P12295 whole entry, looked up): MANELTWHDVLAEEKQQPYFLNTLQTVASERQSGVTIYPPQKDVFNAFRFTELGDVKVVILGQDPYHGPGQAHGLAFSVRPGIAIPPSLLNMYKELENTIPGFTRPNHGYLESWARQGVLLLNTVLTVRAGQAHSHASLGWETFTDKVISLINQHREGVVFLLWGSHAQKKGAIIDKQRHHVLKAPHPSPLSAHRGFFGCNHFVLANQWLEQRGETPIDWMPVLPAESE
Large screens that a line does not name were inactive (follow-up assays come after a bar, where shown).

S=c1[nH]nc(-c2ccccn2)n1/N=C/c1ccccc1	APOBEC3G inh 46.2 | APOBEC3G confirm 77.5 | UDG ctr A3G inactive
O=S(=O)(Cc1ccccc1)N=Nc1c(O)[nH]c2ccc(Br)cc12	PHOSPHO1 block 65.4, APOBEC3G inh 50.9 (no result: rCAG binder) | APOBEC3G confirm 68.0 | UDG ctr A3G inactive
Clc1nnc(N/N=C/c2ccccc2)c2ccccc12	none
Cc1[nH]n(-c2ccccc2)c(=S)c1C=NCCCN=Cc1c(C)[nH]n(-c2ccccc2)c1=S	APOBEC3G inh 62 | APOBEC3G confirm 54 | UDG ctr A3G inactive
COc1ccc(NC(=O)CN(C)C(=O)c2cccc(S(=O)(=O)Nc3ccc(OC)cc3)c2)cc1	APOBEC3G inh 49 (no result: PHOSPHO1 block) | APOBEC3G confirm inactive | UDG ctr A3G inactive
CC(C)n1cc(CN2CCC(n3nccc3NC(=O)Cc3ccccc3)CC2)cn1	APOBEC3G inh 71 | APOBEC3G confirm inactive
CCOC(=O)c1sc(N)c(C(=O)Nc2ccccc2OC)c1C	APOBEC3G inh 51.1 | APOBEC3G confirm 67.3 | UDG ctr A3G inactive
Cc1cc(C)nc(SSc2nc(C)cc(C)n2)n1	APOBEC3G inh 57.3 (no result: ALR inh) | APOBEC3G confirm 83.0 | UDG ctr A3G inactive
CC(C)(CS(=O)(=O)[O-])NC(=O)CC[N+](C)(C)CCO	APOBEC3G inh 88 | APOBEC3G confirm 94
CN(C)c1ccc(C(=S)N2CCN(S(=O)(=O)c3ccccc3)CC2)cc1	none
COc1ccc(CN(CCN2CCOCC2)C(=O)c2cc(F)ccc2C)cc1OC	none (no result: PHOSPHO1 block, APOBEC3G inh, ALR inh, APOBEC3A inh, aDG glyco act)
CC1(C(=O)NCc2ccccc2)CN(S(C)(=O)=O)CC(=O)N1CCc1ccccc1F (configuration not stated)	none (no result: PHOSPHO1 block, APOBEC3G inh, ALR inh, APOBEC3A inh)
O=S(=O)(c1ccc(Nc2ccc3c(c2)OCO3)nc1)N1CCOCC1	APOBEC3G inh 43.7 | APOBEC3G confirm inactive
Cc1ccc(NC(=O)OCCN(C)C(=O)Nc2ccc(C)cc2C)c(C)c1	none (no result: PHOSPHO1 block, APOBEC3G inh, ALR inh, APOBEC3A inh, aDG glyco act)
N#Cc1cccc(N=c2ssnc2Cl)c1	APOBEC3G inh 74 (no result: ALR inh, aDG glyco act) | APOBEC3G confirm 88 | UDG ctr A3G inactive
Cc1csc(SCC(=O)Nc2sc3c(c2C#N)CCC3)n1	APOBEC3G inh 42 | APOBEC3G confirm inactive
Cc1cc(C)c(S(=O)(=O)N2CCN(C(=O)c3cc(=O)[nH]c4ccccc34)CC2)c(C)c1	none (no result: PHOSPHO1 block)
COC(=O)[C@H](C(C)C)N(Cc1cn(Cc2ccc(C)cc2)nn1)S(=O)(=O)c1ccc(F)cc1Br	none (no result: PHOSPHO1 block, APOBEC3G inh, ALR inh, APOBEC3A inh, aDG glyco act)
CN(C)c1ccc(/C=N/n2c(-c3cccnc3)n[nH]c2=S)cc1	APOBEC3G inh 45, ALR inh 98 | APOBEC3G confirm 83 | UDG ctr A3G inactive
CC1=CC2(C(Cc3ccccc3)N(CC3CC3)C(=NC(=O)c3ccccc3)N2C(=O)OCc2ccccc2)n2c(=O)n(-c3ccccc3)c(=O)n2C1 (configuration not stated)	none (no result: PHOSPHO1 block, APOBEC3G inh, ALR inh, APOBEC3A inh, aDG glyco act)
Cc1ccc(/C=N/n2c(-c3cccnc3)n[nH]c2=S)s1	APOBEC3G inh 55, ALR inh 76 | APOBEC3G confirm 71 | UDG ctr A3G inactive
CNc1n[nH]c(=S)s1	APOBEC3G inh 67 | APOBEC3G confirm 76 | UDG ctr A3G inactive
COc1cccc(/C=N/n2c(-c3cc(C)[nH]n3)n[nH]c2=S)c1	APOBEC3G inh 49 (no result: ALR inh) | APOBEC3G confirm 83 | UDG ctr A3G inactive
CC(C)c1ccc(NNC(=O)C2CCC2)cc1	APOBEC3G inh 49.9 (no result: ALR inh) | APOBEC3G confirm inactive
S=C(Nc1ccc(Br)cc1Cl)NN1CCOCC1	APOBEC3G inh 61 | APOBEC3G confirm inactive
COC(=O)C1=C(C)N(Cc2ccccc2)C(=S)NC1c1ccc(Br)cc1 (configuration not stated)	none (no result: PHOSPHO1 block, APOBEC3G inh, ALR inh, APOBEC3A inh, aDG glyco act)
Cc1ccc(CN2CCC=CS2(=O)=O)cc1	none (no result: PHOSPHO1 block, APOBEC3G inh, ALR inh, APOBEC3A inh, aDG glyco act)
Cc1onc(-c2c(F)cccc2Cl)c1C(=O)OCC(=O)Nc1cccc(S(=O)(=O)N(C)C)c1	none (no result: PHOSPHO1 block, APOBEC3G inh, ALR inh, APOBEC3A inh)
c1ccc(OCc2nnc3sc(-c4cccs4)nn23)cc1	PHOSPHO1 block 60.8, APOBEC3G inh 67.3 (no result: ALR inh) | APOBEC3G confirm 34.2 | UDG ctr A3G inactive
Cc1ccc(CCNC(=O)CC2Oc3ccc(C)cc3NC2=O)cc1 (configuration not stated)	none
Cc1ccc(Nc2c(F)cccc2Cl)c(CC(=O)O)c1	none (no result: PHOSPHO1 block, APOBEC3G inh, ALR inh, APOBEC3A inh, aDG glyco act)
CC1=CN2C(=N)/C(=C/c3ccco3)C(=O)N=C2S1	none
CCOC(=O)C1=C(C)Nc2sc(C(=O)c3ccc(C)cc3)c(N)c2C1c1ccc(C(=O)OC)cc1 (configuration not stated)	none
Cc1ccc([C@H]2C[C@@H](O)[C@H](n3cc(-c4ccc(F)cc4)nn3)CN2C(=O)c2cccs2)cc1	none (no result: PHOSPHO1 block, APOBEC3G inh, ALR inh, APOBEC3A inh)
C/C(Nc1ccc(Cl)cc1)=C1/CCOC1=O	none (no result: PHOSPHO1 block, APOBEC3G inh, ALR inh, APOBEC3A inh)
CC(CCC(=O)NN)C1CCC2C3CCC4CC(O)CCC4(C)C3CCC12C (configuration not stated)	none (no result: PHOSPHO1 block, APOBEC3G inh, ALR inh, APOBEC3A inh)
O=C(Cc1ccccc1)NNC(=S)NC(=O)c1cccnc1	APOBEC3G inh 43 | APOBEC3G confirm inactive | UDG ctr A3G inactive
O=S1(=O)CC2c3ccccc3CN2CN1Cc1ccccc1 (configuration not stated)	none (no result: PHOSPHO1 block, APOBEC3G inh, ALR inh, APOBEC3A inh, aDG glyco act)
COC(=O)c1ccc(C(=O)N2CCCC(Nc3ccc(F)c(F)c3)C2)cc1 (configuration not stated)	none
COc1ccc(NC(=O)c2ccccc2NC(=O)c2ccccc2)cc1	none
O=c1c2c3c(sc2n2c(=S)[nH]nc2n1-c1ccccc1)CCC3	APOBEC3G inh 53.1 | APOBEC3G confirm 83.9 | UDG ctr A3G inactive
CC(=O)N1C[C@@H](CO)[C@@H](N(C)C(=O)C(C)(C)C)C[C@H]1c1ccccc1	none (no result: PHOSPHO1 block, APOBEC3G inh, ALR inh, APOBEC3A inh)
CCOC(=O)c1c(N)sc(C(O)(C(F)(F)F)C(F)(F)F)c1-c1ccccc1	none (no result: ALR inh)
CC(=O)c1cccc(NC(=O)COC(=O)c2cccs2)c1	none
S=c1[nH]nc(C2CCCCC2)n1/N=C/c1ccccn1	APOBEC3G inh 51.3, ALR inh 96.0 | APOBEC3G confirm 79.5 | UDG ctr A3G inactive
CC(=O)NCCC(=O)Nc1nc(-c2c[nH]c3ccccc23)cs1	APOBEC3G inh 79 (no result: ALR inh) | APOBEC3G confirm inactive | UDG ctr A3G inactive
COc1ccc(-n2c(COc3ccc(Cl)cc3)nnc2SCC(=O)Nc2ccc3c(c2)OCO3)cc1	none (no result: PHOSPHO1 block, APOBEC3G inh, ALR inh, APOBEC3A inh, aDG glyco act)
Cc1ccc(S(=O)(=O)C(C#N)c2nc3ccccc3nc2N2CCCC2)cc1 (configuration not stated)	APOBEC3G inh 45.1 | APOBEC3G confirm inactive | UDG ctr A3G inactive
